# Dicer inh: blocks human Dicer maturation of pre-miR-21; Q9UPY3; cat-ELCCA pre-miR-21 Dicer processing, chemiluminescence; hits give high values; z-score at 25 µM; 47,000 tested, 6% active; in the data active means z-score above about 3, passing the limit was not always enough;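 further: plate controls were vehicle for no effect and no enzyme for full effect; higher signal means more uncleaved substrate so more Dicer inhibition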
# Numbers without * were called inactive. The full list was thinned out, with hits kept by preference.
SMILES,Dicer inh
CSc1cccc(NC(=O)Cn2nc(C)c(Oc3ccccc3)c2C)c1,-0.64
C=CCOC(=O)c1sc(N2C(=O)c3oc4ccc(F)cc4c(=O)c3C2c2ccc(O)cc2)nc1C (stereo not drawn),2.6
CC(C)(C)NC(=S)N/N=C/c1ccc(O)cc1O,2.2
COc1ccc(C2c3c(oc4ccc(C)cc4c3=O)C(=O)N2c2nccs2)cc1OC (stereo not drawn),2.5
COC(=O)c1sc(NC(C)=O)nc1C,-0.11
Cn1c(=O)c(-c2ccccc2)c(O)c2ccccc21,-0.8
Cc1ccc(C(=O)c2ccccc2C(=O)O)cc1,-0.81
O=C1C=C(N2CCN(c3ccc(F)cc3)CC2)C2(CCCCC2)O1,-0.74
CC(=O)Oc1c(I)c(=O)n(C)c2ccccc12,-0.68
O=C(CSC1=NCCCCC1)c1ccc([N+](=O)[O-])cc1,-2.1
Fc1ccccc1-c1nn2c(Cc3ccccc3)nnc2s1,0.65
CCOC(=O)c1c(C)oc2ccc(OC(=O)N3CCOCC3)cc12,1.5
CC(C)c1ccc(C2C3CCc4ccccc4C3=NN2CCO)cc1 (stereo not drawn),3.1*
c1ccc2oc(CCCc3nc4ccccc4o3)nc2c1,5.5*
C=CCNC(=S)Nc1sc2c(c1C(=O)OCC)CCN(C(=O)OCC)C2,-3.5
NC1=NC(c2ccccc2O)n2c(nc3ccccc32)N1 (stereo not drawn),3.6*
O=C(CC1(O)C(=O)Nc2ccccc21)c1cc(O)ccc1O (stereo not drawn),-0.31
Oc1ccc(Cl)cc1C(c1c[nH]c2ccccc12)c1c[nH]c2ccccc12,4.3*
CCCCOC(=O)C1=C(C)NC2=C(C(=O)CC(C)(C)C2)C1c1ccccc1Br (stereo not drawn),-1.2
Cn1c(CSc2cc(C(F)(F)F)nc3ccccc23)nnc1SCc1ccccc1,-1.7
N/C(CS(=O)(=O)Cc1ccco1)=N\O,4.5*
COc1ccc(C(=O)/C=C/Sc2c(Cl)cccc2Cl)cc1,-1
COC(=O)c1ccc(C2C(C(=O)OCCc3ccccc3)=C(C)NC3=C2C(=O)CCC3)cc1 (stereo not drawn),-0.59
CC(C)(C)NS(=O)(=O)c1ccc2c(c1)oc(=O)c1cc(S(=O)(=O)NC(C)(C)C)ccc12,-0.8
Cc1cc([N+](=O)[O-])nn1CC(=O)Nc1cnc2ccccc2c1,3.5*
SMILES,Dicer inh
CC(O)(CCO)C12CC3CC(CC(C3)C1)C2 (stereo not drawn),-0.24
CC(C)CCSc1nnc2[nH]c(=O)cc(N)n12,3.4*
Cc1ccc(-c2nnc(N3CCOCC3)c3ccccc23)cc1S(=O)(=O)N1CCOCC1,-1.3
CCOC(=O)N1CCC(N2CCCC(C(=O)N3CCCC3)C2)CC1 (stereo not drawn),0.17
Nc1nc2nc(N3CCOCC3)[nH]c2c(=O)[nH]1,-0.4
C=CCSc1nc(C)c2cc(C)ccc2n1,-0.03
O=C(/C=C/c1ccccc1)NC(=S)Nc1cc(C(F)(F)F)cc(C(F)(F)F)c1,-0.04
CC(=O)NN(C)c1ccc(C(F)(F)F)cc1NS(=O)(=O)c1cc(C(F)(F)F)cc(C(F)(F)F)c1,-0.5
CC1(C)CC(=O)C=C(SCc2cccc(Cl)c2)S1,4.5*
CCN1C(=O)C2(/C(=C(/O)c3ccc(C)c(F)c3)C(=O)C(=O)N2CCN2CCOCC2)c2ccccc21 (stereo not drawn),-1.4
Cc1ccc2nc(CCCC(=O)O)[nH]c2c1,3.6*
O=c1[nH]n(-c2ncnc3sc4c(c23)CCCC4)c(=O)c2ccccc12,-0.56
CC(C)c1nnc(N2C(=O)c3oc4ccccc4c(=O)c3C2c2ccc(Cl)cc2)s1 (stereo not drawn),-0.02
Cc1cccc(Cl)c1NC(=S)N1CC(C)OC(C)C1 (stereo not drawn),2.6
Cc1ccc(-c2nn(-c3ccccc3)cc2C2CC(c3ccccc3)=NN2S(C)(=O)=O)cc1 (stereo not drawn),-1.1
Cc1cc(NC(=O)c2cccs2)c([N+](=O)[O-])cc1C,-0.87
O=C1/C(=C\c2ccccc2)SC(=S)N1c1cccc(Br)c1,4*
C=CCN1C(=O)C(O)(CC(=O)c2ccc(CC)cc2)c2ccccc21 (stereo not drawn),3.2*
CC1CCc2c(sc3nc[nH]c(=S)c23)C1 (stereo not drawn),0.09
Cc1ccc(N2C(=O)c3oc4ccccc4c(=O)c3C2c2ccc(O)cc2)nc1 (stereo not drawn),4.4*
CCOC(=O)/C(C)=N/Nc1ccccc1,-1
COc1ccc(OC)c(Sc2ccc(C(F)(F)F)cc2[N+](=O)[O-])c1,7.8*
Cn1c(SCC(=O)Nc2ccc(F)c(Cl)c2)nnc1-c1cncc(C#Cc2ccccc2)c1,-1.8
CC1CCCCN1S(=O)(=O)c1cc(Cl)ccc1Cl (stereo not drawn),-1.1
CC1CCCCN1C(=O)c1nn2c(c1Cl)NC(c1ccco1)CC2C(F)(F)F (stereo not drawn),-3.5
SMILES,Dicer inh
COc1cccc(C2CC(c3ccccc3)=NN2C(=O)CCCC(=O)O)c1OC (stereo not drawn),0.83
CC(=O)Oc1ccc(OC(C)=O)c2cc3c(OC(C)=O)ccc(OC(C)=O)c3cc12,-0.98
COC(=O)c1c(OC)ccc(N=C/C(C(C)=O)=C(\C)O)c1OC,-0.8
CCOC(=O)C1=C(N)n2c(s/c(=C\c3ccc(OC)cc3)c2=O)=CC1c1ccc(OC)cc1 (stereo not drawn),1.2
COc1cc2nc(-c3ccc(N4C(=O)CCC4=O)cc3)oc(=O)c2cc1OC,2.1
CN1CCc2c(sc3c2C(=O)NC(c2ccc(-c4cccc(Br)c4)o2)N3)C1 (stereo not drawn),-0.57
CCCCN(C(=O)NC(=O)Nc1ccc(Cl)cc1)S(C)(=O)=O,-0.52
CCOC(=O)c1c(SC)nc2ccc(Cl)cc2c1N1CCN(C)CC1,0.85
Nc1nc2ccc(-c3nc4ccccc4o3)cc2s1,1.8
O=C(NCC1c2ccccc2CCN1C(=O)CN1CCOCC1)C1CCCCC1 (stereo not drawn),4.5*
CCn1c(NCc2cc(Br)ccc2O)nc2ccccc21,1.6
COc1cccc2c1OC(c1cccs1)N1N=C(c3ccccc3O)CC21 (stereo not drawn),1.3
CC(=O)Nc1cccc(OCCCNS(=O)(=O)c2ccc(N(C)C(=O)c3ccc(Cl)cc3)s2)c1,-1
O=C1CSC(c2ccc(C(F)(F)F)cc2)N1CCN1C(=O)CSC1c1ccc(C(F)(F)F)cc1 (stereo not drawn),0.64
O=C1CSC(=Nc2cccc(Cl)c2Cl)N1Cc1ccco1,0.25
CNC(=O)N(CCS(=O)(=O)c1ccc(Cl)cc1)Cc1cccs1,-2.5
Cc1ccc2oc(-c3ccc(N)cc3O)nc2c1,0.56
CN1CCc2c(sc3c2C(=O)NC(c2ccc(OCc4ccccc4)cc2)N3)C1 (stereo not drawn),-1.4
Cc1sc2ccccc2c(=O)c1Cc1ccc(Cl)c(Cl)c1,0.38
Cc1ccc(S(=O)(=O)NC(C)c2ccccc2)cc1-c1nnc2c3ccccc3c(C)nn12 (stereo not drawn),0.34
Nc1ccc(O)c(C(=O)O)c1,1.2
CCCc1c(C)nc2ccc(OC)cc2c1SCCC(=O)O,3.5*
O=C(Nc1ccccc1SCc1noc(-c2cccs2)n1)c1cccc(C(F)(F)F)c1,-0.66
COc1ccc(-c2cc(-c3ccccc3O)[nH]n2)cc1,4.6*
Cc1ccc(N2C(=O)c3oc4ccccc4c(=O)c3C2c2ccc(F)cc2)nc1 (stereo not drawn),1.3
SMILES,Dicer inh
CCCc1cc(N2CCN(CCO)CC2)n2c(nc3ccccc32)c1C#N,1.4
CC(=O)Nc1c(Cl)c(Cl)c(Cl)c(Cl)c1Cl,-1.6
CC1CN(Cc2c(O)ccc3c(=O)c(Oc4ccc5ccccc5c4)c(C(F)(F)F)oc23)CC(C)O1 (stereo not drawn),1.2
COCCOC(=O)C1=C(C)NC2=C(C(=O)CC(c3cccs3)C2)C1c1cccs1 (stereo not drawn),0.82
O=C(Nc1ccccc1)c1cc2sccc2s1,0.23
CSc1nnc2c(n1)OC(c1ccccc1C)N(C(C)=O)c1ccccc1-2 (stereo not drawn),0.57

# Compound activity as filed in PubChem.
